The record followed here is PubChem BioAssay (NCI).

Assay [1] in a line: NCI Yeast Anticancer Drug Screen. Data for the rad50 strain (AID 155).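 Also: 0% = growth of vehicle-only cultures of the same strain.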 The following applies: S. cerevisiae rad50 strain growth inhibition; at 50.0 µM; hits give high values. The procedure, abridged: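 A DNA repair-deficient yeast mutant serves as the test organism; compound-induced growth inhibition is calculated against vehicle-treated cells.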
Assay [2] is described as follows: NCI Yeast Anticancer Drug Screen. Data for the mec2-1 strain (AID 157). Particulars: S. cerevisiae mec2-1 strain, at 50.0 µM, hits give high values. The procedure, abridged:
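Compounds were applied to mec2-1 yeast cells. Their growth was then compared with that of vehicle-treated cultures to give growth inhibition.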

Assay [3] in a line: NCI Yeast Anticancer Drug Screen. Data for the sgs1 mgt1 strain (AID 161).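 Also: 0% = growth of cultures given vehicle only.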 Particulars: S. cerevisiae sgs1 mgt1 strain, at 50.0 µM, hits give high values. The procedure, abridged: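 Growth of a repair-deficient yeast mutant was monitored after compound treatment and expressed as inhibition relative to vehicle-treated cultures.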
Assay [4] in a line: NCI Yeast Anticancer Drug Screen. Data for the cln2 rad14 strain (AID 165).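 Also: 0% = growth equal to vehicle treated cultures.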 The following applies: S. cerevisiae cln2 rad14 strain, at 50.0 µM, hits give high values. In a few lines:
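Strain: cln2 rad14 yeast, altered in cell cycle control and DNA damage repair. Read-out: growth inhibition vs vehicle.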

Assay [5] is described as follows: NCI Yeast Anticancer Drug Screen. Data for the bub3 strain (AID 167). The following applies: S. cerevisiae bub3 mutant strain, at 50.0 µM, hits give high values. The procedure, abridged:
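Inhibition values come from growth of compound-treated mutant yeast normalised to vehicle-treated controls.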

The nature of assay [6]: NCI Yeast Anticancer Drug Screen. Data for the mlh1 rad18 strain (AID 175). Particulars: S. cerevisiae mlh1 rad18 strain growth inhibition; at 50.0 µM; hits give high values. The procedure, abridged:
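A repair-deficient yeast strain is exposed to test compound, and growth is scored relative to vehicle-treated controls.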

Each structure is given as a SMILES string. About 79,000 compounds went through this panel and 15% of them were active in at least one assay; those are over-represented in the sample as a whole. Values without a mark were called inactive. Active and inactive are the calls of the source. Rule as the data show it: active = growth inhibition above about 70%; inactive = the rest.

Turning to `COC1=CC(=O)C2CC=C(C)CC2(C)C1=O` (stereo unspecified), the growth inhibition is -7.9% in assay [1]; -12.4% in assay [2]; -16.6% in assay [3]; 18% in assay [4]; -0.05% in assay [5]; -3.8% in assay [6].
Turning to `COc1cc(/C=C/C(=O)c2sc(NNC(C)=O)nc2C)ccc1O`, the growth inhibition in assay [1] is 15.6%; in assay [2], 6.85%; in assay [3], 19.3%; in assay [4], 23.1%; in assay [5], 18.8%; in assay [6], 27.1%.
In the case of `CC(=O)Nc1cc2cc(NS(=O)(=O)c3cc(C(F)(F)F)cc(C(F)(F)F)c3)ccc2oc1=O`, the growth inhibition in assay [1] was 0%; in assay [2] it was -10.2%; in assay [3], -4.9%; in assay [4] it was 17.4%; in assay [5], -9.95%; in assay [6] it was 10.9%.
With `COc1cc(C(=O)O[C@H]2CCC3CCC2N3C)cc(OC)c1OC` (stereo partly specified), the growth inhibition was -46.4% in assay [1]; -31.7% in assay [2]; -4.05% in assay [3]; -9.45% in assay [4]; -3.85% in assay [5]; -47% in assay [6].
Regarding `NC(=O)c1nnc2c(F)cccc2c1N`, the growth inhibition in assay [1] was -39.2%; in assay [2], -29.4%; in assay [3] it was -15.3%; in assay [4] it was -0.8%; in assay [5] it was -27.2%; in assay [6], -24.6%.
Consider `CCC1(C)CC(C)(C)c2cc(C(C)=O)c(C)cc21` (stereo unspecified), for which the growth inhibition in assay [1] is 8.1%; in assay [2] it was -1.05%; in assay [3] it was -4.7%; in assay [4], -29.5%; in assay [5], 11.3%; in assay [6], 4.15%.
Regarding `CCCC(=O)Oc1ccc(C(C)(C)C)cc1C`, the growth inhibition in assay [1] was -5.65%; in assay [2], -19.1%; in assay [3] it was 3.4%; in assay [4], -19.3%; in assay [5], -0.5%; in assay [6], -8.6%.
Regarding `O=C(CN1CCOCC1)Nc1cccc(Cl)c1`, the growth inhibition was 0.5% in assay [1]; -20.1% in assay [2]; -2.6% in assay [3]; -14.8% in assay [4]; 58.3% in assay [5]; -29.1% in assay [6].
On to `COC(=O)C12c3ccccc3C(c3ccccc31)c1c(N=O)ccc(NO)c12`, for which the growth inhibition was 99.2% (active) in assay [1]; 99.3% (active) in assay [2]; 99.1% (active) in assay [3]; 98.7% (active) in assay [4]; 99% (active) in assay [5]; 99% (active) in assay [6].
On to `Nc1nc(N)nc(CNc2c(Br)cc(Br)cc2Br)n1`, for which the growth inhibition in assay [1] was 12%; in assay [2], 24.6%; in assay [3] it was 16.5%; in assay [4], -9.25%; in assay [5] it was -10.2%; in assay [6], 4.95%.
For the compound `Cc1ccc(N=Nc2ccc(C)cc2NC(=O)c2ccc(Cl)cc2Cl)cc1`, the growth inhibition in assay [1] is 9.2%; in assay [2], -9.7%; in assay [3], 9.1%; in assay [4], 4.55%; in assay [5], -1.55%; in assay [6], 18.2%.
Turning to `CCNC(C(=O)O)C1CCCCC1` (stereo unspecified), the growth inhibition in assay [1] was -6.45%; in assay [2] it was -2.95%; in assay [3], -1.65%; in assay [4] it was 8.5%; in assay [5] it was -0.8%; in assay [6], -1.25%.
With `CC(=O)c1c(-c2ccc(Cl)cc2)c(-c2ccc(Cl)cc2)nn(CCNC(C)C)c1=O`, the growth inhibition in assay [1] was 96.7% (active); in assay [2], 98.4% (active); in assay [3], 95.8% (active); in assay [4] it was 88.9% (active); in assay [5], 80.5% (active); in assay [6] it was 95% (active).
For `COc1ccccc1P(=O)(CCP(=O)(c1ccccc1)c1ccccc1OC)c1ccccc1` (stereo unspecified), the growth inhibition in assay [1] was 2.15%; in assay [2], 15.5%; in assay [3], 13.3%; in assay [4] it was 13.5%; in assay [5], -1.75%; in assay [6] it was 9.5%.
Take `CC(=O)N1c2ccccc2C23CCN4CC5=CCOC(O)C(C5CC42)C13` (stereo unspecified): the growth inhibition was -20.1% in assay [1]; -21.4% in assay [2]; -18.6% in assay [3]; -6.55% in assay [4]; -13.9% in assay [5]; -62.4% in assay [6].
For the compound `Cc1c(C)c(C)c(S(=O)(=O)NCCCNS(=O)(=O)c2c(C)c(C)c(C)c(C)c2C)c(C)c1C`, the growth inhibition was 3.85% in assay [1]; -28.7% in assay [2]; -7.2% in assay [3]; 7.7% in assay [4]; -4.95% in assay [5]; -1.1% in assay [6].
For `Cn1c(=O)c2c(nc(NCCNc3nc4c(c(=O)n(C)c(=O)n4C)n3C)n2C)n(C)c1=O`, the growth inhibition in assay [1] was 1.85%; in assay [2], -3.35%; in assay [3], -46.2%; in assay [4], -25.1%; in assay [5] it was -20.8%; in assay [6], -31.7%.
On to `NCCCc1c(-c2ccccc2)nc(N)[nH]c1=O`, for which the growth inhibition is -3.15% in assay [1]; -15% in assay [2]; -35.5% in assay [3]; -28.4% in assay [4]; -58% in assay [5]; -3.05% in assay [6].
For `COc1cccc(/C=C2/Sc3sc(C(C)=O)c(C)[n+]3C2=O)c1O`, the growth inhibition in assay [1] was -15.9%; in assay [2], -1.55%; in assay [3], 8.7%; in assay [4], -2.05%; in assay [5], -4.55%; in assay [6], -9.6%.
Take `CCOC(=O)/C(CC)=N\O`: the growth inhibition in assay [1] was 8.55%; in assay [2] it was -4.85%; in assay [3], 3.75%; in assay [4], 3.25%; in assay [5], -4.45%; in assay [6], 19.2%.
As to `COC(C(=O)CN(C)C)(c1ccccc1)c1ccccc1`, the growth inhibition in assay [1] was 4%; in assay [2] it was -11.1%; in assay [3] it was -1.85%; in assay [4], 6.45%; in assay [5], -26.8%; in assay [6], 23.5%.
